Drawing on PubChem BioAssay (EPA / NIEHS), this text covers outcome and AC50 for 25 compounds.

Experiment [1] concerns the target human Retinoid X Receptor beta (RXRb), RXRB (gene 6257) (UniProt P28702). Put plainly: ATG_RXRb_TRANS: Attagene TRANS-FACTORIAL HepG2 Assay for human Retinoid X Receptor beta (RXRb) (AID 2283013). The procedure, abridged: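 HepG2 cells transiently transfected with multiplexed reporter units driven by GAL4-UAS and exogenous chimeric NR-Gal4 proteins; treated 24 h. Reporter mRNA measured by RT-PCR, 6-FAM labelling and capillary electrophoresis; gain-of-signal fitted versus DMSO baseline.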

The target in experiment [2] is human Thyroid Receptor alpha (THRa1), THRA (gene 7067) (UniProt P10827). Put plainly: ATG_THRa1_TRANS: Attagene TRANS-FACTORIAL HepG2 Assay for human Thyroid Receptor alpha (THRa1) (AID 2283014). The procedure, abridged:
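HepG2 cells transiently transfected with chimeric NR-Gal4 and GAL4-UAS reporter units, dosed 24 h. Reporter mRNA quantified by RT-PCR, fluorescent labeling, HpaI digestion and capillary electrophoresis; gain-of-signal fit versus DMSO.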

Experiment [3] concerns the target human Vitamin D Receptor (VDR), VDR (gene 7421) (UniProt P11473). Put plainly: ATG_VDR_TRANS: Attagene TRANS-FACTORIAL HepG2 Assay for human Vitamin D Receptor (VDR) (AID 2283022). The procedure, abridged:
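HepG2 cells were transiently transfected with GAL4-UAS reporter units and a chimeric VDR-Gal4 construct, then dosed for 24 hours. Reporter mRNA was quantified by RT-PCR, fluorescent labeling, HpaI digestion and capillary electrophoresis; gain of signal analysed vs DMSO.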

Read-out in experiment [4]: E-selectin (Homo sapiens) (UniProt P16581)
Put plainly: BSK_3C_Eselectin: BioMAP Diversity Plus: 3C Assay for Eselectin Biomarker Activity (AID 2283015; active = hit-call score of the fitted dose curve at least 0.9, where 1 is the maximum; inactive = score below 0.9;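 also: cell surface E-selectin protein quantified by ELISA 24 h after dosing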). The note with it: primary human endothelial cells (HUVEC); actives raise or lower the signal. Summed up: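 Primary human umbilical vein endothelial cells (3C system), read 24 h after compound addition; E-selectin measured by ELISA. Bidirectional curve fitting against DMSO baseline; cytotoxicity by parallel SRB total-protein staining.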

Read-out in experiment [5]: Interleukin-1 alpha (IL1a), IL1A (gene 3552)
Put plainly: BSK_BE3C_IL1a: BioMAP Diversity Plus: BE3C Assay for Interleukin-1 alpha (IL1a) Biomarker Activity (AID 2283016; active = hit-call score of the fitted dose curve at least 0.9, where 1 is the maximum; inactive = score below 0.9). The note with it: primary human bronchial epithelial cells; actives raise or lower the signal. The procedure, abridged: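 Human primary bronchial epithelial cells (BE3C system) were dosed with compound and IL-1a measured by ELISA 24 h later. Activity was fitted bidirectionally against DMSO baseline; cytotoxicity was tracked in parallel cultures by SRB total-protein staining.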

Read-out in experiment [6]: Monocyte Chemoattractant Protein-1 (MCP1), CCL2 (gene 6347)
Put plainly: BSK_3C_MCP1: BioMAP Diversity Plus: 3C Assay for Monocyte Chemoattractant Protein-1 (MCP1) Biomarker Activity (AID 2283017; active = hit-call score of the fitted dose curve at least 0.9, where 1 is the maximum; inactive = score below 0.9). The note with it: primary human endothelial cells (HUVEC); actives raise or lower the signal. Summed up: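 Human umbilical vein endothelial cells (3C system) exposed to chemicals for 24 h; MCP-1 quantified by ELISA against the DMSO baseline with bidirectional fitting, and parallel SRB staining used to assess cytotoxicity.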

Read-out in experiment [7]: Monocyte Chemoattractant Protein-1 (MCP1), CCL2 (gene 6347)
Put plainly: BSK_4H_MCP1: BioMAP Diversity Plus: 4H Assay for Monocyte Chemoattractant Protein-1 (MCP1) Biomarker Activity (AID 2283018; active = hit-call score of the fitted dose curve at least 0.9, where 1 is the maximum; inactive = score below 0.9). The note with it: primary human endothelial cells (HUVEC); actives raise or lower the signal. Summed up: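 Human umbilical vein endothelial cells (4H system) dosed with chemical; MCP-1 measured by ELISA 24 h after dosing. Bidirectional curve fitting against DMSO negative control as baseline; parallel SRB total-protein staining tracks overt cytotoxicity.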

Read-out in experiment [8]: Human Leukocyte Antigen - DR isotype (HLADR), HLA-DRA (gene 3122)
Put plainly: BSK_3C_HLADR: BioMAP Diversity Plus: 3C Assay for Human Leukocyte Antigen - DR isotype (HLADR) Biomarker Activity (AID 2283019; active = hit-call score of the fitted dose curve at least 0.9, where 1 is the maximum; inactive = score below 0.9;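 also: ELISA of cell-surface HLA-DR on HUVEC 24 h after dosing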). The note with it: primary human endothelial cells (HUVEC); actives raise or lower the signal. Summed up:
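HUVEC monoculture, HLA-DR measured by ELISA 24 h after chemical dosing. Fitted bidirectionally against DMSO baseline; parallel SRB staining assessed cytotoxicity, with 3C proliferation read by SRB at 48 h.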

Read-out in experiment [9]: Interleukin-8 (IL8), CXCL8 (gene 3576)
Put plainly: BSK_3C_IL8: BioMAP Diversity Plus: 3C Assay for Interleukin-8 (IL8) Biomarker Activity (AID 2283020; active = hit-call score of the fitted dose curve at least 0.9, where 1 is the maximum; inactive = score below 0.9). The note with it: primary human endothelial cells (HUVEC); actives raise or lower the signal. The procedure, abridged: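 Primary human umbilical vein endothelial cells (3C system) were exposed to test chemical for 24 h, then IL-8 was quantified by ELISA. Responses were fitted bidirectionally against DMSO vehicle as baseline.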

Read-out in experiment [10]: Monokine induced gamma interferon (MIG), CXCL9 (gene 4283)
Put plainly: BSK_3C_MIG: BioMAP Diversity Plus: 3C Assay for Monokine induced gamma interferon (MIG) Biomarker Activity (AID 2283021; active = hit-call score of the fitted dose curve at least 0.9, where 1 is the maximum; inactive = score below 0.9). The note with it: primary human endothelial cells (HUVEC); actives raise or lower the signal. Summed up:
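Primary human umbilical vein endothelial cells in the 3C system were exposed to chemical for 24 h, after which MIG was quantified by ELISA. Activity was fitted bidirectionally against DMSO as negative control and baseline.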

The nature of experiment [11]: BSK_3C_SRB: Viability Assessment in the BioMAP Diversity Plus: 3C Assay (AID 2283023; active = hit-call score of the fitted dose curve at least 0.9, where 1 is the maximum; inactive = score below 0.9;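 also: fitted both ways against DMSO so a hit may be signal rise or drop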). The note with it: primary human endothelial cells (HUVEC). The procedure, abridged:
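Human umbilical vein endothelial cells in the 3C system, treated 24 h. Total protein measured by 0.1% sulforhodamine B staining after 10% TCA fixation, read at 560 nm; bidirectional fit versus DMSO.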

Read-out in experiment [12]: Matrix Metallopeptidase 1 (MMP1), MMP1 (gene 4312)
Put plainly: BSK_BE3C_MMP1: BioMAP Diversity Plus: BE3C Assay for Matrix Metallopeptidase 1 (MMP1) Biomarker Activity (AID 2283024; active = hit-call score of the fitted dose curve at least 0.9, where 1 is the maximum; inactive = score below 0.9). The note with it: primary human bronchial epithelial cells; actives raise or lower the signal. Summed up: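 Primary human bronchial epithelial cells were dosed with test chemicals, and MMP1 levels were measured by ELISA 24 h later. Data were fitted bidirectionally against DMSO as the negative control and activity baseline.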

Read-out in experiment [13]: Pselectin, SELP (gene 6403)
Put plainly: BSK_4H_Pselectin: BioMAP Diversity Plus: 4H Assay for Pselectin Biomarker Activity (AID 2283026; active = hit-call score of the fitted dose curve at least 0.9, where 1 is the maximum; inactive = score below 0.9). The note with it: primary human endothelial cells (HUVEC); actives raise or lower the signal. Summed up:
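Primary human umbilical vein endothelial cells were exposed to test chemical for 24 h, then cell-surface P-selectin was quantified by ELISA. Activity was fitted bidirectionally against DMSO as negative control and baseline.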

Experiment [14] in a line: BSK_4H_SRB: Viability Assessment in the BioMAP Diversity Plus: 4H Assay (AID 2283027; active = hit-call score of the fitted dose curve at least 0.9, where 1 is the maximum; inactive = score below 0.9;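 also: cells exposed to compound for 24 h before staining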). The note with it: primary human endothelial cells (HUVEC). Summed up: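 Absorbance at 560 nm of SRB-stained total protein served as the viability read-out in confluent primary human umbilical vein endothelium 24 h after chemical treatment. Curves were fitted bidirectionally against DMSO as negative control.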

The nature of experiment [15]: BSK_BE3C_SRB: Viability Assessment in the BioMAP Diversity Plus: BE3C Assay (AID 2283028; active = hit-call score of the fitted dose curve at least 0.9, where 1 is the maximum; inactive = score below 0.9). The note with it: primary human bronchial epithelial cells. Summed up:
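Human bronchial epithelial primary cells in confluent culture, 24 h after chemical dosing; total protein by 0.1% SRB staining after 10% TCA fixation, read at 560 nm. Bidirectional fitting versus DMSO baseline.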

Read-out in experiment [16]: Urokinase-type plasminogen activator receptor (uPAR), PLAUR (gene 5329)
Put plainly: BSK_4H_uPAR: BioMAP Diversity Plus: 4H Assay for Urokinase-type plasminogen activator receptor (uPAR) Biomarker Activity (AID 2283030; active = hit-call score of the fitted dose curve at least 0.9, where 1 is the maximum; inactive = score below 0.9). The note with it: primary human endothelial cells (HUVEC); actives raise or lower the signal. The procedure, abridged: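 Human umbilical vein endothelial cells in the 4H system, 24 h after chemical dosing. Cell-surface uPAR measured by ELISA, fitted in both directions versus DMSO; cytotoxicity checked by SRB total protein in parallel cultures.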

Read-out in experiment [17]: Vascular endothelial growth factor receptor 2 (Homo sapiens) (UniProt P35968)
Put plainly: BSK_4H_VEGFRII: BioMAP Diversity Plus: 4H Assay for Vascular endothelial growth factor receptor 2 (VEGFR2) Biomarker Activity (AID 2283031; active = hit-call score of the fitted dose curve at least 0.9, where 1 is the maximum; inactive = score below 0.9). The note with it: primary human endothelial cells (HUVEC); actives raise or lower the signal. The procedure, abridged: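 Primary human umbilical vein endothelial cells (4H system), 24 h exposure; cell-surface VEGFR2 measured by ELISA. Bidirectional fitting versus DMSO; cytotoxicity checked in parallel by SRB total-protein staining.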

Read-out in experiment [18]: Human Leukocyte Antigen - DR isotype (HLADR), HLA-DRA (gene 3122)
Put plainly: BSK_BE3C_HLADR: BioMAP Diversity Plus: BE3C Assay for Human Leukocyte Antigen - DR isotype (HLADR) Biomarker Activity (AID 2283032; active = hit-call score of the fitted dose curve at least 0.9, where 1 is the maximum; inactive = score below 0.9). The note with it: primary human bronchial epithelial cells; actives raise or lower the signal. Summed up:
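Human primary bronchial epithelial cells in the BE3C system were exposed to chemicals for 24 h, after which HLA-DR levels were quantified by ELISA. Activity was fitted bidirectionally, gain or loss of signal, against DMSO as negative control and baseline.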

Read-out in experiment [19]: Vascular cell adhesion molecule 1 (VCAM1), VCAM1 (gene 7412)
Put plainly: BSK_4H_VCAM1: BioMAP Diversity Plus: 4H Assay for Vascular cell adhesion molecule 1 (VCAM1) Biomarker Activity (AID 2283033; active = hit-call score of the fitted dose curve at least 0.9, where 1 is the maximum; inactive = score below 0.9). The note with it: primary human endothelial cells (HUVEC); actives raise or lower the signal. The procedure, abridged:
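Primary human umbilical vein endothelial cells were exposed to chemicals for 24 h, after which VCAM-1 was quantified by ELISA. Responses were fitted bidirectionally against DMSO as negative control and activity baseline.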

Results filed as inconclusive are left out. Activity calls are given as the source filed them. The calls were made as follows, unless noted: active = hit-call score of the fitted dose curve at least 0.9, where 1 is the maximum; inconclusive = response in the unintended direction; inactive = score below 0.9.

Chain of E-selectin (Homo sapiens) (P16581 whole entry, looked up): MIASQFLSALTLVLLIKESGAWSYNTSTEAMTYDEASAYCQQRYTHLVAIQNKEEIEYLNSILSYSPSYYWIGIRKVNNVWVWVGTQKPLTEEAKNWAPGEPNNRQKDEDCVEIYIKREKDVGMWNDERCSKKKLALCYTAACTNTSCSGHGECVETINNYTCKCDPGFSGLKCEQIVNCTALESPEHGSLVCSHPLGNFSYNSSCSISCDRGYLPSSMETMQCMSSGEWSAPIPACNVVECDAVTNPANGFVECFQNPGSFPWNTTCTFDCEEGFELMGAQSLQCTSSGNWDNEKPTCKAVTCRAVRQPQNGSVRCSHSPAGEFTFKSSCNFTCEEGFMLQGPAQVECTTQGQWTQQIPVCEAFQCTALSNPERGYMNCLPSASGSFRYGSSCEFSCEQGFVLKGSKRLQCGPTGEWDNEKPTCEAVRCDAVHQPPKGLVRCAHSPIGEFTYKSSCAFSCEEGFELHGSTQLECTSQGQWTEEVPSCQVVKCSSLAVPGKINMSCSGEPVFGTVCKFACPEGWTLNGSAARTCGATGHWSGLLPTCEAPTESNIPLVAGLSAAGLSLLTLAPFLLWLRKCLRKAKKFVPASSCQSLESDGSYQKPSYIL
Chain of human Vitamin D Receptor (VDR), VDR (gene 7421) (P11473 whole entry, looked up, the tested form may be a part): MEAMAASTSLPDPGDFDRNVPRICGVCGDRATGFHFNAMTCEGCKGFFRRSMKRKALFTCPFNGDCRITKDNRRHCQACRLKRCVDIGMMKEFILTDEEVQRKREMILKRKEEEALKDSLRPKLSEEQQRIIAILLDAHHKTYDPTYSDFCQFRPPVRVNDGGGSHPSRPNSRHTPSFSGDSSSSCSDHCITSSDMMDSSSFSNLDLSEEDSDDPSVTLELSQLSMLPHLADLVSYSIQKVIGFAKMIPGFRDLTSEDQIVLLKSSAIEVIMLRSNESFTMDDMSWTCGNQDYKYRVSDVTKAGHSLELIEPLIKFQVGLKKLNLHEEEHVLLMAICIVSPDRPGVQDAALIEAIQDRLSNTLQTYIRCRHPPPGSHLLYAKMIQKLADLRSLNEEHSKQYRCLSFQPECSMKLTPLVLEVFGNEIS
Chain of human Retinoid X Receptor beta (RXRb), RXRB (gene 6257) (P28702 whole entry, looked up, the tested form may be a part): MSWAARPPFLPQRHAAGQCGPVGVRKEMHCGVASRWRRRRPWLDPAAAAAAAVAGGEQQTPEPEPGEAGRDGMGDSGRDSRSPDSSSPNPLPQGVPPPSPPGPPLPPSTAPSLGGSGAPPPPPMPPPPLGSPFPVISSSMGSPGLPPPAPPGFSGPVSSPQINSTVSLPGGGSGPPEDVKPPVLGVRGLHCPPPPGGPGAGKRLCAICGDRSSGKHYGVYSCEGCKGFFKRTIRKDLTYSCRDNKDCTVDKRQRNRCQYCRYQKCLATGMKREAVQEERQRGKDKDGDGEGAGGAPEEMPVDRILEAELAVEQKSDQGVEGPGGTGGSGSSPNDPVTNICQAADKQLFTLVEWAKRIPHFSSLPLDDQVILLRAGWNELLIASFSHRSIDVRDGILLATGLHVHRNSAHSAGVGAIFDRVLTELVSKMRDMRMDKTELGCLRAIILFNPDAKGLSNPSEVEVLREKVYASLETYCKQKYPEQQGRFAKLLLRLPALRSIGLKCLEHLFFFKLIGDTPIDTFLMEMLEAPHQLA
Chain of human Thyroid Receptor alpha (THRa1), THRA (gene 7067) (P10827 whole entry, looked up, the tested form may be a part): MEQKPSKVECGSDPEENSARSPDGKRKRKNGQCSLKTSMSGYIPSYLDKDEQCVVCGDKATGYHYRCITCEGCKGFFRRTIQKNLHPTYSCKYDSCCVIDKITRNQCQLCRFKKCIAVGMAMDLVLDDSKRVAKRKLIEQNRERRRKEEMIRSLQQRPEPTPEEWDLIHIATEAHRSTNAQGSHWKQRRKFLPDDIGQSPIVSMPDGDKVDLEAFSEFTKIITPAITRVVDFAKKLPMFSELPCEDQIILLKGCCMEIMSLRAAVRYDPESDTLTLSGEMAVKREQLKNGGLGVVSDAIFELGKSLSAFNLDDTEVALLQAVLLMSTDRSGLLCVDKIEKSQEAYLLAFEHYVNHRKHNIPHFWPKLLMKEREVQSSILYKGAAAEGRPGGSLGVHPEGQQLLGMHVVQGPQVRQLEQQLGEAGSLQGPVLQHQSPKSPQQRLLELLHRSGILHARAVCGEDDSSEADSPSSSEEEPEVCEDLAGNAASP

On to `CCOc1ccc(N)c([N+](=O)[O-])c1`, for which the call in experiment [1], in experiment [2] and in experiment [3] was inactive.
Turning to `NCCCN1CCN(CCCN)CC1`, the compound was classed as inactive in experiment [1], in experiment [2] and in experiment [3].
What is called AC50 is the concentration at which the activity in the assay is half-maximal. Consider `CC(C)c1ccc2cc(C(C)C)ccc2c1`, for which the concentration at half-maximal activity (AC50) in experiment [1] was 20800 nM (active). Also, the call in experiment [2] and in [3] was inactive.
`CNC(=S)N(C)C`: the compound was called inactive in [1] and in [3].
As to `CCCCC(CC)COCC1CO1` (centres undefined), the result in experiment [1], in experiment [2], in experiment [4], in [5], in experiment [6] and in experiment [7] was inactive. Moreover, the outcome in experiment [8], in experiment [9], in experiment [10], in [11], in experiment [12] and in experiment [13] was inactive. The outcome in [14], in [15], in experiment [16], in experiment [17], in [18] and in experiment [19] was inactive.
In the case of `O=S(=O)(Oc1ccc(Cl)cc1Cl)c1ccccc1`, the result in experiment [1], in [2] and in [3] was inactive.
In the case of `CCC(=O)Oc1ccc(/C(CC)=C(\CC)c2ccc(OC(=O)CC)cc2)cc1`, in experiment [1], the AC50 was 2920 nM (active). Further, in experiment [3], the outcome was inactive.
Take `CC(C)(Oc1ccc(C2CC2(Cl)Cl)cc1)C(=O)O` (centres undefined): the compound was classed as inactive in [1] and in [2].
As to `CC(=O)OC1C2(C)CCC(C2)C1(C)C` (centres undefined), the call in [1] and in experiment [2] was inactive.
For `NNC(=O)c1cccc(C(=O)NN)c1`, the call in experiment [1], in experiment [2] and in experiment [3] was inactive.
Consider `O=C1C(N(CO)C(=O)NCO)N(CO)C(=O)N1CO` (centres undefined), for which the result in [1] was inactive.
`Cc1ccc(N)c([N+](=O)[O-])c1`: the compound was classed as inactive in experiment [1] and in experiment [3].
For the compound `CC(C)CCCC(C)CC=O` (centres undefined), the compound was classed as inactive in [1] and in [2].
Take `O=S(=O)(O)c1cc(S(=O)(=O)O)c2ccc3c(S(=O)(=O)O)cc(S(=O)(=O)O)c4ccc1c2c43`: the outcome in experiment [1] and in [2] was inactive.
In the case of `C=CC(=O)NC(C)(C)CS(=O)(=O)O`, the compound was classed as inactive in experiment [1] and in [2].
Turning to `CC[C@H]1OC(=O)[C@H](C)[C@@H](O[C@H]2C[C@@](C)(OC)[C@@H](O)[C@H](C)O2)[C@H](C)[C@@H](O[C@@H]2O[C@H](C)C[C@H](N(C)C)[C@H]2O)[C@](C)(O)C[C@@H](C)C(=NOCOCCOC)[C@H](C)[C@@H](O)[C@]1(C)O`, the outcome in experiment [1] and in experiment [3] was inactive.
Regarding `C=C1C2CCC(C2)C1(C)C` (centres undefined), the compound was classed as inactive in [1] and in experiment [2].
Regarding `Cc1cnc(NC(=O)C2=C(O)c3ccccc3S(=O)(=O)N2C)s1`, in [1], the outcome was inactive.
On to `Cc1ccc(N/N=c2\c(=O)cc/c(=N/Nc3ccc(S(=O)(=O)O)cc3)c2=O)c(C)c1`, for which the call in experiment [1] was inactive.
On to `O=C1CCCC1`, for which the call in [1], in [2] and in [3] was inactive.
On to `CCCCCCCC(C)=O`, for which the call in experiment [1] and in experiment [2] was inactive.
For the compound `Cn1c(=O)[nH]c2ncn(C)c2c1=O`, the compound was classed as inactive in experiment [1] and in [3].
With `Cc1cc(C)c(C)cc1C`, the result in experiment [1] and in [3] was inactive.
`CCOC(=O)c1ccc(N(C)C)cc1`: the compound was classed as inactive in experiment [1] and in [3].
Turning to `O=c1c2ccccc2oc2ccccc12`, the outcome in experiment [2], in [4], in experiment [6], in [7], in experiment [8] and in experiment [9] was inactive. Also, the outcome in experiment [10], in experiment [11], in experiment [13], in experiment [14], in experiment [15] and in experiment [16] was inactive. Besides, the outcome in experiment [17], in experiment [18] and in [19] was inactive. The figures for the AC50 in experiment [5] and in experiment [12] were 173 nM (active) and 139 nM (active), respectively.
